Laboratory results: PubChem BioAssay (Tox21)
Results filed as inconclusive are left out. The source made the active and inactive calls. Unless noted, the call rests on the fitted dose curve; in most records, active means well fitted curve in the direction sought with a large enough effect in the repeat runs; inconclusive means weak or mixed curves; inactive means no such curve, though single readings can be large; an effect the other way counts as inactive or inconclusive.

Columns and labels:
[1] = qHTS assay to identify small molecule antagonists of the estrogen receptor beta (ER-beta) signaling pathway - cell viability counter screen (AID 1259382); conditions: ER-beta-UAS-bla HEK293T viability, CellTiter-Glo luminescence, 16 h; series mostly up to 92.4 µM;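 further: HEK293T cells carrying ER-beta-UAS-bla reporter stimulated with estradiol; nearly all actives have a fitted effect of over 55% in size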
Outline: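 In this multiplexed counter screen, cells were seeded at 2,000 per well in medium with 2% charcoal-stripped FBS and incubated 6 hr before compound and 1nM final E2 were added. Sixteen hours later, ATP-based luminescence reported viability.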

[2] = qHTS assay to identify small molecule agonists or antagonists of the thyroid stimulating hormone receptor (TSHR) signaling pathway - wild type cell line counter screen (AID 1259384; calls by dose curve); conditions: HEK293 wild type, cAMP HTRF counter-screen, stronger effect = higher value; series mostly up to 92.4 µM
Outline: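 Counter screen in untransfected Hek293: compounds (15-point titration, triplicate) plus phosphodiesterase inhibitor Ro20-1724 added after 18 h plating; 30 min RT. Intracellular cAMP via competitive d2/cryptate immunoassay, 1 h incubation.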

[3] = molecular target: Thyrotropin receptor (Homo sapiens) (UniProt P16473); assay: qHTS assay to identify small molecule antagonists of the thyroid stimulating hormone receptor (TSHR) signaling pathway (AID 1259385; calls by dose curve; further: nearly all actives have a fitted effect of over 20% in size); conditions: TSHR-HEK293 cAMP HTRF, TSH-stimulated antagonist mode; series mostly up to 92.4 µM
Sequence of Thyrotropin receptor (Homo sapiens) (P16473 whole entry, looked up): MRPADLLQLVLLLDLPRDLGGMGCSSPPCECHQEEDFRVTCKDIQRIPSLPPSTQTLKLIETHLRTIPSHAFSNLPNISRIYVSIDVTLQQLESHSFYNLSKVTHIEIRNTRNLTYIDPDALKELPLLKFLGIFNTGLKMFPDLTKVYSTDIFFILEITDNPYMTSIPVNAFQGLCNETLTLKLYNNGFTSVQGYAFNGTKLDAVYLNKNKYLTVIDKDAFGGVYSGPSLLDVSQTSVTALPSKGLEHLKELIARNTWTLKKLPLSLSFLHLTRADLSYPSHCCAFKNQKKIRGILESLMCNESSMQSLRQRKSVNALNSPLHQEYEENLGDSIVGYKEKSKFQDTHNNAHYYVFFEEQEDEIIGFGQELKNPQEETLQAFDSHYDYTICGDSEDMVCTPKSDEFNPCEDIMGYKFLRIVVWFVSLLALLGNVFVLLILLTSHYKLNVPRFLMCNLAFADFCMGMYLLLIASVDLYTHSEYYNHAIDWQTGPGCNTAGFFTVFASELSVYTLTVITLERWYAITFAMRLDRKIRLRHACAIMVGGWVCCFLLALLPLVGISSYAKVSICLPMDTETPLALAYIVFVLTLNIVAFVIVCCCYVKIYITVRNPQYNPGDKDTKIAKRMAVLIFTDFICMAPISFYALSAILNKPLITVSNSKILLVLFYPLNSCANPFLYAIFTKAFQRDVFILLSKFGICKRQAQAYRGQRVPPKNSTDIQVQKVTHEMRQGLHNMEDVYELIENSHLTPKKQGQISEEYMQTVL
Outline: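 Antagonist mode: compound-treated TSHR-expressing HEK293 cells were stimulated with 1.5 ng/mL TSH (final) in presence of Ro20-1724 for 30 min at RT. HTRF cAMP detection after 1 h; each compound tested at 15 concentrations, triplicate.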

[4] = molecular target: Progesterone receptor (Homo sapiens) (UniProt P06401); assay: qHTS assay to identify small molecule agonists of the progesterone receptor (PR) signaling pathway (AID 1346784; calls by dose curve; further: nearly all actives have a fitted effect of over 30% in size); conditions: PR-UAS-bla HEK293T, beta-lactamase FRET ratio, 16 h; series mostly up to 92.4 µM
Sequence of Progesterone receptor (Homo sapiens) (P06401 whole entry, looked up): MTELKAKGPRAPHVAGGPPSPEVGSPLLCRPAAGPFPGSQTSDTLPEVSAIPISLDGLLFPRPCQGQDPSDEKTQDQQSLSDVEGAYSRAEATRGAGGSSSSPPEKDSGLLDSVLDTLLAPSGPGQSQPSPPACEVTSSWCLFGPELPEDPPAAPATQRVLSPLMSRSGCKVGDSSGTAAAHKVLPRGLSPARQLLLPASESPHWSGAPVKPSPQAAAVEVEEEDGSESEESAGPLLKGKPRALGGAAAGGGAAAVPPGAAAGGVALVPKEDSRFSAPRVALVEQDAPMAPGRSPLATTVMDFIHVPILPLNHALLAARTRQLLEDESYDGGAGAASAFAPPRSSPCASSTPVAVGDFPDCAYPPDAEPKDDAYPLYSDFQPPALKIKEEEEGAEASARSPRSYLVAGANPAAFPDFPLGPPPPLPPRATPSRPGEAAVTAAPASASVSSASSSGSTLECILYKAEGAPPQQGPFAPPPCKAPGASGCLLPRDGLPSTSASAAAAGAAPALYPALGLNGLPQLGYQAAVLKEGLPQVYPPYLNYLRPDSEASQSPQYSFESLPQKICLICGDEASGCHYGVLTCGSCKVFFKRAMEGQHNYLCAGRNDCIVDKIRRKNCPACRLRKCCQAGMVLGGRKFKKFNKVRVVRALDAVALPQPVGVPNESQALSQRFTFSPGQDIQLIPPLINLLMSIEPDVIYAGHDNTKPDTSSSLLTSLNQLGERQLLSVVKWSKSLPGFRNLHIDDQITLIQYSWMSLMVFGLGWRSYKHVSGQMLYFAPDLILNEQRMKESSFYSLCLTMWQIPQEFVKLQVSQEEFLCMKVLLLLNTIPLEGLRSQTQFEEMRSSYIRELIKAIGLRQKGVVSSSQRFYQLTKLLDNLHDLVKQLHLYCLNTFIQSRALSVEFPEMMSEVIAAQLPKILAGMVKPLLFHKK
Outline: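 Using charcoal-stripped serum (2%) to limit endogenous steroids, PR-UAS-bla HEK 293T cells received compounds for 16 hr at 37C after 6 hr plating; beta-lactamase FRET fluorescence was recorded following 2 hr substrate loading at room temperature.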

[5] = qHTS assay to identify small molecule antagonists of the progesterone receptor (PR) signaling pathway - cell viability counter screen (AID 1346798); conditions: PR-UAS-bla HEK293T viability, CellTiter-Glo luminescence, 16 h; series mostly up to 92.4 µM; further: nearly all actives have a fitted effect of over 50% in size
Outline: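 ATP content as viability readout: CellTiter-Glo luminescence, 30 min room temperature, in PR-UAS-bla HEK293T cells after 16 hr compound/R5020 treatment at 37C and 5% CO2.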

[6] = qHTS assay to identify small molecule agonists of the progesterone receptor (PR) signaling pathway - cell viability counter screen (AID 1346799; calls by dose curve; further: nearly all actives have a fitted effect of over 45% in size); conditions: PR-UAS-bla HEK293T viability, CellTiter-Glo luminescence, 16 h; series mostly up to 92.4 µM
Outline: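 Cytotoxicity in PR-bla HEK293T cells: 16 h compound, 37C; CellTiter-Glo added post-FRET read; luminescence after 30 min RT.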

[7] = qHTS assay to identify small molecule antagonists of the TGF-beta/Smad signaling pathway - cell viability counter screen (AID 1346824); conditions: SBE-bla HEK293T viability, CellTiter-Glo luminescence; series mostly up to 76.8 µM; further: nearly all actives have a fitted effect of over 50% in size
Outline: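 Cytotoxicity counter-screen run in the same wells as the beta-lactamase Smad reporter read: CellTiter-Glo luminescence after 30 min at room temperature. HEK 293T SBE-bla cells had 5 hr compound exposure at 37 C with TGF-beta1 (0.25 ng/mL stock).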

[8] = qHTS assay to identify small molecule agonists of the TGF-beta/Smad signaling pathway - cell viability counter screen (AID 1346829); conditions: SBE-bla HEK293T viability, CellTiter-Glo luminescence, 5 h; series mostly up to 76.8 µM; further: top concentration of the series differs between compounds; nearly all actives have a fitted effect of over 45% in size
Outline: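 Compound-treated SBE-bla HEK 293T cells (5 hr, 37 C) were assessed for viability with CellTiter-Glo in parallel with the reporter read.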

[9] = qHTS assay to identify small molecule agonists of the TGF-beta/Smad signaling pathway (AID 1346859; active means well fitted activation curve with a large enough effect in the signal ratio in the repeat runs, not every such curve was filed as active; the % refers to the signal ratio); conditions: SBE-bla HEK293T, TGF-beta/Smad beta-lactamase reporter, 5 h; series mostly up to 76.8 µM
Outline: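 Stable Smad binding element-beta-lactamase HEK 293T cells; 5 hr compound exposure at 37 C under 5% CO2; 2 hr room-temperature substrate step; fluorescence excited at 405 nm, collected at 460 nm and 530 nm.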

[10] = Human pregnane X receptor (PXR) small molecule agonists, qHTS cell viability counter screen (AID 1346977); conditions: PXR-Luc HepG2 viability, CellTiter-Fluor, 24 h; series mostly up to 92.4 µM; further: nearly all actives have a fitted effect of over 50% in size
Outline: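 Readout is CellTiter-Fluor fluorescence from PXR-Luc HepG2 cells. Plated cells rested 5hr, then were treated with compounds for 24hr at 37C and 5% CO2, with reagent present during the last hour.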

[11] = Caspase-3/7 induction in HepG2 cells by small molecules, qHTS assay (AID 1346978); conditions: HepG2 caspase-3/7 activation, Caspase-Glo luminescence, 17 h; series mostly up to 92.4 µM; further: nearly all actives have a fitted effect of over 15% in size
Outline: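 Caspase-3/7 induction was measured by Caspase-Glo 3/7 luminescence (30 min, room temperature) after a 17 hr compound exposure of wild-type HepG2 cells seeded at 2,000 per well and pre-incubated 5 hr.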

[12] = Caspase-3/7 induction in CHO-K1 cells by small molecules, qHTS cell viability counter screen (AID 1346979); conditions: CellTiter-Fluor fluorescence, 17 h; series mostly up to 92.4 µM; further: nearly all actives have a fitted effect of over 35% in size
Outline: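 To flag cytotoxic compounds, treated CHO-K1 wild-type cells were given CellTiter-Fluor at 16hr and read fluorescently after 1hr at 37C; the caspase-3/7 luminescence was measured in these same wells.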

[13] = Caspase-3/7 induction in CHO-K1 cells by small molecules, qHTS assay (AID 1346980); conditions: CHO-K1 caspase-3/7 induction, Caspase-Glo luminescence, 17 h; series mostly up to 92.4 µM; further: nearly all actives have a fitted effect of over 15% in size
Outline: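 Luminescent Caspase-Glo 3/7 read (30min, room temperature) quantified apoptosis induction. Cells were wild-type CHO-K1, treated with compound for 17hr at 37 C and 5% CO2.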

[14] = Caspase-3/7 induction in HepG2 cells by small molecules, qHTS cell viability counter screen (AID 1346981); conditions: CellTiter-Fluor fluorescence, 17 h; series mostly up to 92.4 µM; further: nearly all actives have a fitted effect of over 30% in size
Outline: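 Viability determined by CellTiter-Fluor fluorescence in HepG2 wells also used for the luminescent Caspase-Glo 3/7 read. Compounds were present for 16 hr at 37 C, 5% CO2 before reagent addition.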

[15] = molecular target: Nuclear receptor subfamily 1 group I member 2 (Homo sapiens) (UniProt O75469); assay: Human pregnane X receptor (PXR) small molecule agonists, qHTS assay (AID 1346982); conditions: PXR-Luc HepG2, CYP3A4 luciferase reporter, 24 h; series mostly up to 92.4 µM; further: nearly all actives have a fitted effect of over 35% in size
Sequence of Nuclear receptor subfamily 1 group I member 2 (Homo sapiens) (O75469 whole entry, looked up): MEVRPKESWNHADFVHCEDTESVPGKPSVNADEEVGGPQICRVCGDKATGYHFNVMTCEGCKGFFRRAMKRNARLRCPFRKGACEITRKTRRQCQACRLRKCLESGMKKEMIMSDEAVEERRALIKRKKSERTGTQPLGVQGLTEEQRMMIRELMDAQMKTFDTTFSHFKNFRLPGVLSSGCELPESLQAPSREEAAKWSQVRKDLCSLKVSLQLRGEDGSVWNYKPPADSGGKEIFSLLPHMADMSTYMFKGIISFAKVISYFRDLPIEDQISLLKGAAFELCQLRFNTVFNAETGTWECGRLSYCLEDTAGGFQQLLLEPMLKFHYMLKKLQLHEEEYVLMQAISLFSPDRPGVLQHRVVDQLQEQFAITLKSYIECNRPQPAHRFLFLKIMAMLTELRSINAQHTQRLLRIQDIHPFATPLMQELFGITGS
Outline: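 Compound-induced hPXR transactivation of a CYP3A4 luciferase reporter was scored in HepG2 PXR-Luc cells over 24 hr at 37 C, 5% CO2, by luminescence.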

[16] = qHTS assay to identify small molecule agonists of the estrogen receptor alpha (ER-alpha) signaling pathway in the presence of an antagonist - cell viability counter screen (AID 1259386); conditions: VM7Luc4E2 viability, CellTiter-Fluor fluorescence, 22 h; series mostly up to 92.4 µM;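 further: cells exposed to compounds for 22 h at 37 °C before the viability read; nearly all actives have a fitted effect of over 30% in size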
Outline: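 Viability counter screen using VM7Luc4E2 (full-length ER-alpha, four ERE-luciferase). The cells were treated with compounds alongside ICI-182,780 10.0nM for 22hr, and live-cell protease fluorescence was quantified with CellTiter-Fluor.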

[17] = molecular target: Thyrotropin-releasing hormone receptor (Homo sapiens) (UniProt P34981); assay: qHTS assay to identify small molecule antagonists of the thyrotropin-releasing hormone receptor (TRHR) signaling pathway (AID 1346877; active means well fitted inhibition curve with a large enough effect in the repeat runs, not every such curve was filed as active); conditions: TRHR-HEK293, TRH-induced calcium fluorescence, antagonist mode; series mostly up to 51.3 µM
Sequence of Thyrotropin-releasing hormone receptor (Homo sapiens) (P34981 whole entry, looked up): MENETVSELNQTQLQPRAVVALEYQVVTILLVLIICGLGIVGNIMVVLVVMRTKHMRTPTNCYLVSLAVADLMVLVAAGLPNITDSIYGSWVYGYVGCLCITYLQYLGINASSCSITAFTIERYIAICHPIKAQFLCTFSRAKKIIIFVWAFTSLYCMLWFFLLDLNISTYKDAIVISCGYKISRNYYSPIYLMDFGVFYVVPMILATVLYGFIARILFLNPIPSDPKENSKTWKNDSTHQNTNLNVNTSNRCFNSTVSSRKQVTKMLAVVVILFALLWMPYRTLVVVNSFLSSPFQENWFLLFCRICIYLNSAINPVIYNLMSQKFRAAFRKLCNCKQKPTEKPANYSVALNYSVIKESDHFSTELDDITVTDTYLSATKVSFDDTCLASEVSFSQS
Outline: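 Following an 18 h incubation at 37 °C and a 2 h calcium dye load, TRHR-HEK293 cells were exposed to compound (5 min, room temperature) and challenged with TRH, 1 nM final.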

[18] = molecular target: Thyrotropin-releasing hormone receptor (Homo sapiens) (UniProt P34981); assay: qHTS assay to identify small molecule agonists of the thyrotropin-releasing hormone receptor (TRHR) signaling pathway (AID 1346891; calls by dose curve;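 further: HEK293 cells expressing TRHR with calcium dye readout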); conditions: TRHR-HEK293 calcium fluorescence, agonist mode; series mostly up to 57.6 µM
Outline: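 In 1536-format, 1500 TRHR-Hek293 cells per well grew 18 h, took up calcium dye for 2 h at 37 °C, received compound, and were read kinetically; 15-point titrations, triplicates.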

[19] = molecular target: Progesterone receptor (Homo sapiens) (UniProt P06401); assay: qHTS assay to identify small molecule antagonists of the progesterone receptor (PR) signaling pathway (AID 1346795; active means well fitted inhibition curve with a large enough effect in the signal ratio in the repeat runs, not every such curve was filed as active; the % refers to the signal ratio); conditions: PR-UAS-bla HEK293T, beta-lactamase FRET ratio, 16 h; series mostly up to 92.4 µM
Outline: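 Inhibition of R5020-induced (1 nM final) beta-lactamase reporter signal in PR-UAS-bla HEK293T cells was scored by FRET fluorescence after overnight (16 hr) compound treatment.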
On the % scale 0 is the no-effect control and ±100 the full control effect.

CCC1Nc2cc(Cl)c(S(N)(=O)=O)cc2S(=O)(=O)N1 (centres undefined)
inactive: outcome [1] | outcome [2] | outcome [3] | Potency [4] | Potency [5] | Potency [6] | outcome [7] | outcome [8] | outcome [9] | Potency [10] | outcome [11] | Potency [12] | outcome [13] | Potency [14] | Potency [15]

CCCCC(=O)N(C)C
inactive: outcome [1] | outcome [2] | outcome [3] | Potency [16] | Potency [4] | Potency [6] | outcome [7] | outcome [8] | outcome [9] | outcome [17] | outcome [18] | Potency [10] | outcome [11] | Potency [12] | outcome [13] | Potency [14] | Potency [15]

C=C(C)C(=O)OCCCCCCOC(=O)C(=C)C
inactive: outcome [1] | outcome [2] | Potency [16] | Potency [4] | Potency [5] | Potency [6] | outcome [7] | outcome [8] | outcome [9] | outcome [17] | outcome [18] | Potency [10] | outcome [11] | Potency [12] | outcome [13] | Potency [14] | Potency [15]

c1ccccc1
inactive: outcome [1] | outcome [2] | outcome [3] | Potency [16] | Potency [5] | Potency [6] | outcome [7] | outcome [8] | outcome [9] | outcome [17] | outcome [18] | Potency [10] | outcome [11] | Potency [12] | outcome [13] | Potency [14]

Nc1c(NC/C=C\COc2cc(CN3CCCCC3)ccn2)c(=O)c1=O
inactive: activity change, negative = cytotoxicity [1] 0.149% [at 19 µM] | cAMP activity change [2] -0.455% [at 18.9 µM] | activity change, negative = inhibition [3] -4.41% [at 19 µM] | activation [4] 1.78% [at 19 µM] | activity change, negative = inhibition [19] 9.62% [at 18.9 µM] | activity change, negative = cytotoxicity [5] 4.14% [at 18.9 µM] | activity change, negative = cytotoxicity [6] -2.25% [at 19 µM] | viability change, negative = cytotoxic [7] 0.148% [at 15.8 µM] | activity change, negative = cytotoxicity [8] 2.86% [at 15.8 µM] | activation [9] -0.0935% [at 15.8 µM] | activity, negative = inhibition [17] -1.01% [at 10.5 µM] | activation [18] -0.0658% [at 11.8 µM] | caspase activation [11] -0.539% [at 19 µM] | caspase-3/7 activation [13] -0.585% [at 19 µM] | activation [15] -1.56% [at 19 µM]

O=C(O)Cc1cccc(-c2cc(CCCCCCc3ccc(O[C@H]4O[C@H](CO)[C@@H](O)[C@H](O)[C@@H]4O)c(-c4cccc(CC(=O)O)c4)c3)ccc2O[C@H]2O[C@H](CO)[C@@H](O)[C@H](O)[C@@H]2O)c1
inactive: activity change, negative = cytotoxicity [1] 7.67% [at 0.349 µM] | cAMP activity change [2] -6.17% [at 0.349 µM] | activity change, negative = cytotoxicity [16] 4.6% [at 0.349 µM] | activation [4] 1.15% [at 0.349 µM] | activity change, negative = inhibition [19] 0.629% [at 0.348 µM] | activity change, negative = cytotoxicity [5] 8.15% [at 0.348 µM] | viability change, negative = cytotoxic [7] 10.9% [at 0.29 µM] | activation [9] -0.374% [at 0.29 µM] | activity, negative = inhibition [17] 0.417% [at 0.194 µM] | activation [18] -0.342% [at 0.218 µM] | activity change, negative = cytotoxicity [10] 17.5% [at 0.349 µM] | caspase activation [11] 0.734% [at 0.349 µM] | activity change, negative = cytotoxicity [12] 2.17% [at 0.349 µM] | caspase-3/7 activation [13] 1.55% [at 0.349 µM] | activity change, negative = cytotoxicity [14] 2.65% [at 0.349 µM]

O=C(COCCOCCOCC(=O)Nc1c(I)cc(I)c(C(=O)O)c1I)Nc1c(I)cc(I)c(C(=O)O)c1I
inactive: outcome [1] | outcome [2] | Potency [16] | Potency [4] | Potency [19] | Potency [5] | Potency [6] | outcome [7] | outcome [9] | outcome [17] | outcome [18] | Potency [10] | outcome [11] | Potency [12] | Potency [14] | Potency [15]

CC(C)COC(=O)CCCCC(=O)OCC(C)C
inactive: outcome [1] | outcome [2] | Potency [16] | Potency [4] | Potency [19] | Potency [5] | Potency [6] | outcome [7] | outcome [8] | outcome [9] | outcome [17] | outcome [18] | Potency [10] | outcome [11] | Potency [12] | outcome [13] | Potency [14] | Potency [15]
